# Screens as filed in PubChem.
# Pf growth 96h – P. falciparum growth inhibition at 96 hour, primary screen for plastid delayed-death inhibitors. P. falciparum luciferase reporter growth, 96 h. Potency, µM (highest dose often 28.7 µM), inactives show at the top dose activity change, negative = inhibition, usual class: inhibitors. 320,000 compounds, 6.9% hits; further: on the % scale 0 is the no-effect control and ±100 the full control effect
#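 P. falciparum expressing integrated firefly luciferase grown in erythrocytes (2% hematocrit, 0.05% parasitemia final) with compounds for 96 hours at 37 C, 5% CO2. Growth inhibition read as loss of luminescence after adding luciferase detection reagent.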
# NS1 function inh – blocks influenza NS1 protein function. Potency, µM (titrated, usually from 46.1 µM), for inactives: top-dose activity, positive = more growth. 270,000 compounds, 0.4% hits; calls by dose curve; further: actives are rising curves; nearly all actives have a fitted effect of over 50% in size
#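 Recovery from NS1-induced slow growth read by OD600 in budding yeast switched to galactose assay medium (pH 6.0, -URA) at 1:100 dilution. Compound 23 nl per well; the matching strain lacking NS1 serves as control.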
# SARS PLpro yeast – inhibitors of SARS-CoV papain-like protease in yeast; S. cerevisiae expressing SARS-CoV PLpro, growth rescue; Potency, µM (series often up to 32.9 µM), for the others: at the highest dose activity, positive = growth rescue, hits mostly activators; 330,000 compounds, 0.19% hits; calls by dose curve; further: 0% is about no effect; nearly all actives have a fitted effect of over 55% in size
# Pf growth 48h – P. falciparum growth inhibition at 48 hours (one generation) | AID 504832 | 310,000 compounds, 5.9% hits | Potency, µM (doses to about 28.7 µM), for inactives: at the highest dose activity change, negative = inhibition, usual class: inhibitors | P. falciparum luciferase growth in erythrocytes, 48 h; further: on the % scale 0 is the no-effect control and ±100 the full control effect
#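 Firefly luciferase activity from engineered P. falciparum reports growth; inhibitors lower the luminescent signal. Cultures contained 2% hematocrit erythrocytes at 0.1% final parasitemia.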
# RE007 growth inh – less growth of the S. pombe RE007 Vpr strain; AID 651644; 360,000 compounds, 0.21% hits; Potency, µM (doses to about 92.2 µM), without a hit: at the highest dose activity change, negative = less growth, actives largely listed as inhibitors; S. pombe RE007 Vpr strain, BacTiter-Glo ATP luminescence, 24 h; active means well fitted falling curve with a large enough effect; inconclusive means small, poorly fitted or top-dose-only effect; inactive means no such curve, though single readings can be large or run the other way; further: on the % scale 0 is the no-effect control and ±100 the full control effect; nearly all actives have a fitted effect of over 50% in size
#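 Fission yeast RE007 carrying one integrated HIV-1 vpr copy, seeded at OD 0.01 in PMG+AL medium with 23 nL pinned compound. Grown 24 h at 30 degrees; viability read by BacTiter-Glo luminescence after 5 min.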
# Numbers without * were called inactive; i = inactive; ? = inconclusive; / = not tested or not shown; [ ] = dose if it differs, or a comment. This is a sample that favours compounds with a hit; in the whole collection about 9.5% have one here. Unless noted, the call rests on the fitted dose curve; in most records, active means well fitted inhibition curve with a large enough effect; inconclusive means small, poorly fitted or top-dose-only effect, or another doubt; inactive means no such curve, though single readings can be large or run the other way. Potency means the concentration at half of the fitted maximal effect.
SMILES,Pf growth 96h,NS1 function inh,SARS PLpro yeast,Pf growth 48h,RE007 growth inh
COc1ccc(CCNC(=S)Nc2ccc(S(=O)(=O)Nc3ncccn3)cc2)cc1OC,-14.1%,0.5%,2.1%,-3.9%,1.0%
COCCN1Cc2cc3cc(C)ccc3nc2SC1=Nc1ccc(OC)cc1,-21.8%,0.5%,-2.0%,?,-20.2%
COc1ccc(S(=O)(=O)N2CCC3(CC2)CC(=O)c2ccccc2O3)cc1OC,-10.4%,/,-3.6%,17.4%,0.8%
CCc1nc2c(OCCn3cccc3)cccn2c1N(C)C(=O)c1ccc(OC)cc1,/,/,/,/,-2.9%
Cc1cc(NC(=O)CSc2nc(C(C)C)nc3c2c(=O)n(C)c(=O)n3C)no1,?,4.0%,-2.1%,?,-6.8%
Cc1c(N=Cc2c(O)n(CCc3ccc(F)cc3)c(=O)[nH]c2=O)c(=O)n(-c2ccccc2)n1C,10.4µM*,3.5%,-5.8%,-8.5%,-0.8%
CC[C@H](C)C(C(=O)N1CCN(C(=O)OC(C)(C)C)CC1)n1cc(C(CC(C)C)NC(=O)OC(C)(C)C)nn1 (stereo partly drawn),2.33µM*,4.6%,-0.3%,?,-0.2%
C/C(=N\OCC(=O)OC(C)C(=O)Nc1ccc(C)c(S(=O)(=O)N2CCOCC2)c1)c1ccc2c(c1)OCO2 (stereo not drawn),/,/,/,/,6.8%
CCOC(=O)C1CCN(S(=O)(=O)c2ccc3c(c2)CC(=O)N3)CC1,0.0%,8.0%,3.0%,11.7µM*,2.4%
O=C1NCCN/C1=C\C(=O)c1cccc(Br)c1,170.8%,-44.6%,-4.3%,63.5%,-25.4%
COc1ccc(-c2[nH]c(-c3ccc4c(c3)OCO4)nc2-c2ccccc2)cc1,?,-192.3%,-30.9%,?,-0.9%
CC1=NN(c2ccccc2)C(=O)C1N=Nc1ccccc1 (stereo not drawn),?,-5.8%,-9.8%,250.8%,-0.5%
CCn1c(CNc2ccc(Cl)cc2)nnc1SCC#N,2.94µM*,-0.5%,-0.1%,9.1%,-11.7%
O=C(O)C1(C(=O)O)CCN(S(=O)(=O)c2ccccc2)CC1,/,-4.5%,/,/,/
Cn1ccc2ccc(C3=CC(=O)C[C@H](c4ccc(F)cc4)C3)cc21,?,/,-0.7%,?,-4.5%
Cc1ccc(Cl)cc1N1CCN(C(=O)CCS(=O)(=O)c2cccc3nonc23)CC1,11.7µM*,10.8%,-17.2%,?,9.3%
CC(C)NC(=O)C1CCN(S(=O)(=O)c2ccc(N3CCCC3=O)cc2)CC1,?,5.4%,13.1%,-1.7%,2.8%
COc1cc(C(=O)N2CCC(NC(=O)C(Cc3ccc(C)cc3)NC(C)=O)CC2)cc(OC)c1OC (stereo not drawn),5.86µM*,-2.7%,0.5%,-4.3%,3.7%
O=C(O)CCC(=O)c1ccc[nH]1,/,-0.3%,/,/,/
COc1ccccc1/C=C/c1nc2ccccc2c(=O)o1,/,/,/,/,6.2%
O=C(c1cnc2n(c1=O)CCS2)N1CCN(c2ccc([N+](=O)[O-])cc2)CC1,-1.5%,6.3%,-5.1%,3.7%,-1.7%
O=c1[nH]c(C2CCCN(S(=O)(=O)c3ccccc3)C2)nc2c1nnn2Cc1ccccc1F (stereo not drawn),10.2%,-42.1%,5.2%,10.4µM*,0.4%
CO[C@@H]1/C=C\O[C@@]2(C)Oc3c(C)c(O)c4c(c3C2=O)C(=N[C@H]2CC[C@H](O)O[C@@H]2C)C=C(NC(=O)/C(C)=C\C(=O)[C@@H]2C[C@@H]2[C@@H](O)[C@H](C)[C@@H](O)[C@H](C)[C@H](OC(C)=O)[C@@H]1C)C4=O,/,3.8%,/,/,/
CCN1CCN(c2ccc(S(=O)(=O)N3CCCCC3)cc2NC(=O)c2cccc(OC(F)F)c2)CC1,10.4µM*,/,-7.1%,?,-4.1%
CCCOC(=O)[C@@H]1[C@@H](C(=O)O)[C@H]2CC[C@@H]1O2,/,-1.0%,/,/,/
SMILES,Pf growth 96h,NS1 function inh,SARS PLpro yeast,Pf growth 48h,RE007 growth inh
CNc1ncnc(Sc2ccc(Cl)cc2)c1[N+](=O)[O-],-49.1%,4.0%,0.1%,9.28µM*,-8.2%
Clc1ccccc1-c1nnc2n1-c1ccccc1SC2,?,2.3%,-1.5%,?,5.3%
CN(Cc1ccccc1)C(=O)c1ccc(NC(=O)Cc2cccc(NC(=O)C3CCCN(C(=O)CCc4ccccc4)C3)c2)cc1 (stereo not drawn),1.47µM*,/,1.6%,3.7µM*,5.0%
COc1ccc(CCn2c(=N)c(C(=O)NCC3CCCO3)cc3c(=O)n4ccccc4nc32)cc1 (stereo not drawn),4.65µM*,0.1%,-2.4%,4.65µM*,2.7%
O=C(Nc1cccc([N+](=O)[O-])c1)N1CCCCCC1,3.7µM*,1.8%,2.4%,23.4%,7.0%
Cc1onc(-c2c(F)cccc2Cl)c1C(O)c1ccc(F)cc1 (stereo not drawn),21.1%,-2.8%,-0.6%,-7.4%,2.8%
O=C(c1ccc(F)cc1Cl)N1CCN(CCc2ccccc2)CC1,8.28µM*,-2.5%,1.9%,5.2%,-17.0%
CCC1CCc2sc(C(=O)O)cc2C1 (stereo not drawn),3.29µM*,-200.9%,-9.1%,6.3%,9.6%
CCN(CC)C(=O)c1sc(NC(=O)C(Sc2ccccc2)c2ccccc2)c(C(=O)OC(C)C)c1C (stereo not drawn),0.415µM*,10.0%,-2.5%,/,-10.4%
CC(=O)NC(Cc1ccc(N(CCCl)CCCl)cc1)C(=O)NC(C(=O)O)C(C)C (stereo not drawn),-41.2%,1.2%,-1.6%,-0.3%,4.2%
CCOC(=O)c1[nH]c(C)c(C(=O)OCC(=O)N2CC(=O)Nc3ccccc32)c1C,9.28µM*,-0.5%,-1.1%,?,-0.2%
O=c1[nH]c(C2CCN(S(=O)(=O)c3ccc(S(=O)(=O)NC4CC4)cc3)CC2)nc2c1nnn2Cc1ccccc1,8.4%,12.1%,2.3%,3.7µM*,-0.8%
Cc1ccc(NC(=O)C2=NNC(=O)CC2)cc1S(=O)(=O)Nc1ccc(SC(F)F)cc1,0.3%,/,-5.3%,-16.1%,1.8%
CCOc1ccc(S(=O)(=O)N(CC)CC)cc1NC(=O)c1ccc(N2CCCC2=O)cc1,?,-0.5%,9.1%,10.4µM*,7.9%
CCOc1ccc(NC(=O)CN(C)C(=O)c2cn(-c3ccc(F)cc3)nc2-c2cccc(OC)c2)cc1OCC,?,/,-22.0%,11.7µM*,2.6%
Cc1cccc(C)c1NC(=O)COC(=O)c1ccc([N+](=O)[O-])o1,19.0%,-1.1%,-16.5%,?,-6.8%
Cc1ccc(N)c2c1OCCC2=O,15.9%,5.3%,-7.7%,?,-2.8%
O=C(NCC1CCCCC1)C1(CC2CC(c3cccc(Br)c3)=NO2)CCNCC1 (stereo not drawn),?,6.2%,9.0%,-64.3%,2.9%
CC(=O)c1ccc(N(C(=O)Cn2nnc(-c3ccccc3)n2)C(C(=O)NC2CCCCC2)c2ccccn2)cc1 (stereo not drawn),9.28µM*,2.2%,-11.2%,-19.5%,2.4%
CN(C)Cc1csc(Nc2ccc(C(F)(F)F)cn2)n1,/,/,/,/,-21.1%
COc1ccc(C(=O)NCC(=O)NCC2(N(C)C)CCCCC2)cc1OC,?,-4.7%,-0.6%,/,-17.4%
CC(=O)N(C[C@@H](C)C(=O)O)c1c(I)cc(I)c(N)c1I,16.3%[12.8 µM],/,/,-3.1%[12.8 µM],/
O=C(c1cccs1)N1CCN(C(=O)C2CCCO2)CC1 (stereo not drawn),4.65µM*,5.5%,-0.5%,13.5%,-18.0%
